Each structure is given as a SMILES string. About 83,000 compounds went through this panel and 20% of them were active in at least one assay; those are over-represented in the sample as a whole.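 Note: values are percent growth. 100 is the growth of untreated cells, values between 100 and 0 indicate rising inhibition; between -100 and 0 indicates cell death.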 A number with no mark means an inactive call. Active and inactive are the calls of the source. The calls were made as follows: active = growth percent below 10; inactive = the rest.

Among the test systems are SR leukemia; RPMI-8226 leukemia; OVCAR-8 ovarian; OVCAR-5 ovarian; SK-OV-3 ovarian; IGROV1 ovarian; OVCAR-3 ovarian; HS 578T breast; NCI/ADR-RES ovarian; T-47D breast; BT-549 breast; MDA-MB-435 melanoma; SW-620 colon; MCF7 breast; HCT-116 colon; HCC-2998 colon; KM12 colon; OVCAR-4 ovarian.
What all share (assay): NCI-60 one-dose screen, 48 h (100 = growth as untreated, 0 = no growth, -100 = all killed)
What all share (settings): 10 µM unless noted

For `O=C(Nc1ccc([N+](=O)[O-])cc1)c1cc2ccccc2cc1O`, the growth in the assay on SR leukemia is -17.1% (active); in the assay on RPMI-8226 leukemia, -26.9% (active); in the assay on OVCAR-8 ovarian it was 0.735% (active); in the assay with OVCAR-5 ovarian, 20.7%; in the assay with SK-OV-3 ovarian it was 9.58% (active); in the assay with IGROV1 ovarian, 15.2%. Moreover, the growth was 83.6% in the assay with OVCAR-3 ovarian; -19.9% (active) in the assay on HS 578T breast; -9.03% (active) in the assay with NCI/ADR-RES ovarian; 1.61% (active) in the assay on T-47D breast; -14.2% (active) in the assay with BT-549 breast; 0.673% (active) with MDA-MB-435 melanoma. In addition, the growth with SW-620 colon is 4.63% (active); in the assay on MCF7 breast, 5.51% (active); in the assay on HCT-116 colon, -39.7% (active); in the assay on HCC-2998 colon it was 5.37% (active); with KM12 colon, 92.6%.

With `CC1OC(n2c3ccccc3c3c4c(c5c6ccccc6[nH]c5c32)C(=O)N(CCN2CCOCC2)C4=O)CC(O)C1O` (configuration not stated), the growth with SR leukemia was 10.7%; in the assay with RPMI-8226 leukemia it was 27.8%; with OVCAR-8 ovarian, 32.4%; with OVCAR-5 ovarian, 61.7%; in the assay with OVCAR-4 ovarian it was 46.5%; in the assay on SK-OV-3 ovarian, 6.84% (active). The growth in the assay with IGROV1 ovarian is 48.3%; in the assay with OVCAR-3 ovarian, 48.2%; in the assay with NCI/ADR-RES ovarian, 26.4%; in the assay on BT-549 breast it was 36.9%; in the assay with MDA-MB-435 melanoma, 41.5%; with SW-620 colon, 27.8%. Moreover, the growth with MCF7 breast was 13.3%; in the assay on HCT-116 colon, 24.3%; in the assay with HCC-2998 colon, 30%; in the assay on KM12 colon, 30.7%.

`Clc1ccc(-c2cnc3c(-c4ccnc(N5CCNCC5)c4)cnn3c2)cc1`: the growth in the assay with SR leukemia is -0.57% (active); in the assay with RPMI-8226 leukemia, -39% (active); in the assay with OVCAR-8 ovarian, 1.08% (active); with OVCAR-5 ovarian it was -21.2% (active); with OVCAR-4 ovarian it was -60.9% (active); with SK-OV-3 ovarian it was 85.2%. For the same molecule, the growth with OVCAR-3 ovarian was -14.6% (active); in the assay on HS 578T breast, -32% (active); in the assay with NCI/ADR-RES ovarian it was -0.0998% (active); in the assay on T-47D breast it was -55.6% (active); in the assay on BT-549 breast it was 78.1%; with MDA-MB-435 melanoma it was -51.1% (active). The growth with SW-620 colon was -50.4% (active); with MCF7 breast it was -63.4% (active); in the assay on HCT-116 colon, -68.3% (active); with HCC-2998 colon it was -43% (active); with KM12 colon, -3.73% (active).

For the molecule `CC(C)(c1ccccc1)c1cc(O)c(C(C)(C)c2ccccc2)cc1O`, the growth in the assay on SR leukemia is 18.5%; in the assay on RPMI-8226 leukemia, 9.65% (active); in the assay with OVCAR-8 ovarian, 45.6%; in the assay with OVCAR-5 ovarian, 78.8%; in the assay with OVCAR-4 ovarian it was 30.8%; in the assay on SK-OV-3 ovarian, 43.1%. For the same molecule, the growth in the assay with IGROV1 ovarian is 42.4%; with OVCAR-3 ovarian, 38.9%; in the assay with NCI/ADR-RES ovarian it was 43.7%; with T-47D breast, -0.998% (active); in the assay with BT-549 breast, 20.6%; in the assay with MDA-MB-435 melanoma, 35.1%. Further, the growth is 31.3% in the assay on SW-620 colon; 12.3% with MCF7 breast; 9.74% (active) in the assay with HCT-116 colon; 61% with HCC-2998 colon; 19.4% in the assay on KM12 colon.

In the case of `COc1cccc(/C(C)=N/NC(=O)CSc2nc3ccccc3c(=O)n2CCc2ccc(S(N)(=O)=O)cc2)c1`, the growth in the assay on SR leukemia was -1.96% (active); with RPMI-8226 leukemia, 4.78% (active); in the assay with OVCAR-8 ovarian, 7.61% (active); in the assay with OVCAR-5 ovarian, 73.2%; in the assay on OVCAR-4 ovarian, -7.35% (active); in the assay on SK-OV-3 ovarian, 43.7%. The growth in the assay with IGROV1 ovarian was 77.1%; with OVCAR-3 ovarian, 20%; with NCI/ADR-RES ovarian, 74.7%; in the assay on T-47D breast, 40%; in the assay with BT-549 breast, 62.9%; in the assay with MDA-MB-435 melanoma it was 38.4%. The growth in the assay on SW-620 colon is 30.7%; in the assay on MCF7 breast, 20.5%; in the assay with HCT-116 colon, -50.5% (active); with HCC-2998 colon it was 69.1%; with KM12 colon, 14%.

`Cc1cc(C#Cc2ccc(C(C)(C)C)cc2)ccc1-n1c(/C=C/c2c(Cl)cccc2Cl)nc2ccccc2c1=O`: the growth is 88.1% in the assay with SR leukemia; 91.5% with RPMI-8226 leukemia; 115% with OVCAR-8 ovarian; 106% in the assay on OVCAR-5 ovarian; 134% in the assay on OVCAR-4 ovarian; 106% with SK-OV-3 ovarian. The growth in the assay on IGROV1 ovarian is 103%; with OVCAR-3 ovarian it was 94.3%; with NCI/ADR-RES ovarian, 103%; with T-47D breast it was 82.5%; in the assay with BT-549 breast it was 105%; with MDA-MB-435 melanoma, 98%. For the same molecule, the growth with SW-620 colon is 85.5%; in the assay with MCF7 breast, 85.9%; in the assay on HCT-116 colon, 89.2%; in the assay with HCC-2998 colon, 99.3%; in the assay with KM12 colon it was 98.6%.

For the molecule `CCN(CC)c1ccc(/C=N/NC(=O)C[N+](C)(C)C)cc1`, the growth with SR leukemia is 16.6%; in the assay with RPMI-8226 leukemia, 92%; in the assay on OVCAR-8 ovarian it was 111%; in the assay with OVCAR-5 ovarian, 99.1%; with SK-OV-3 ovarian, 102%; with IGROV1 ovarian, 115%. In addition, the growth with OVCAR-3 ovarian is 110%; with HS 578T breast, 110%; in the assay with NCI/ADR-RES ovarian, 103%; in the assay with T-47D breast it was 101%; in the assay with BT-549 breast, 103%; in the assay on MDA-MB-435 melanoma, 110%. In addition, the growth was 101% with SW-620 colon; 96.9% in the assay with MCF7 breast; 102% with HCT-116 colon; 104% with HCC-2998 colon; 102% in the assay on KM12 colon.

Take `NS(=O)(=O)c1ccc(CCn2c(SCC(=O)N/N=C/c3cc4ccccc4[nH]3)nc3ccccc3c2=O)cc1`: the growth with SR leukemia is 26.4%; with RPMI-8226 leukemia it was 24.4%; with OVCAR-8 ovarian, 40.5%; with OVCAR-5 ovarian it was 113%; in the assay with OVCAR-4 ovarian it was 68.7%; in the assay with SK-OV-3 ovarian, 95.4%. Moreover, the growth is 65.4% in the assay on IGROV1 ovarian; 68.6% with OVCAR-3 ovarian; 99.8% with NCI/ADR-RES ovarian; 45.2% in the assay on T-47D breast; 74.3% with BT-549 breast; 45.9% with MDA-MB-435 melanoma. Further, the growth in the assay with SW-620 colon is 71.9%; with MCF7 breast it was 37.7%; in the assay with HCT-116 colon, 29.6%; with HCC-2998 colon, 88%; in the assay with KM12 colon it was 50%.

`Cc1ccc2c(C)c3c(ccc4ccccc43)c[n+]2c1`: the growth in the assay on SR leukemia is 58.2%; in the assay with RPMI-8226 leukemia, 47.8%; in the assay with OVCAR-8 ovarian it was 52.5%; in the assay on OVCAR-5 ovarian, 90.3%; in the assay with OVCAR-4 ovarian it was 56.3%; in the assay with SK-OV-3 ovarian it was 83.8%. The growth in the assay on IGROV1 ovarian is 60.6%; with OVCAR-3 ovarian, 53.2%; in the assay with NCI/ADR-RES ovarian it was 95.9%; in the assay with T-47D breast, -8.02% (active); in the assay on BT-549 breast, 37%; in the assay with MDA-MB-435 melanoma, 83.2%. For the same molecule, the growth was 83.1% with SW-620 colon; 35.7% in the assay with MCF7 breast; 81.7% in the assay on HCT-116 colon; 72.6% in the assay with HCC-2998 colon; 28.6% with KM12 colon.

These data come from PubChem BioAssay (NCI).
